Test systems include DU-145 prostate; K-562 leukemia; MALME-3M melanoma; MDA-MB-231 breast; RXF 393 renal; SF-268 CNS; SF-295 CNS; SF-539 CNS; UACC-257 melanoma; M14 melanoma; HCT-15 colon; HT29 colon; SNB-75 CNS; SNB-19 CNS; U251 CNS; PC-3 prostate; SK-MEL-5 melanoma; UACC-62 melanoma; SK-MEL-28 melanoma; LOX IMVI melanoma.
Holding throughout (experiment): NCI-60 one-dose screen, 48 h (100 = growth as untreated, 0 = no growth, -100 = all killed)
What all share (details): 10 µM unless noted

Compounds without any hit were thinned out: in the full panel of roughly 83,000, 20% have a hit.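 Negative percent growth values reflect cell death: -40 means 40% of the cells present at the start died, and -100 means all died.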 Values without a mark were called inactive. Activity calls are given as the source filed them. Rule for the calls: active = growth percent below 10; inactive = the rest.

On to `O=S1(=O)C=C(c2ccccc2)C(c2ccccc2)=C1`, for which the growth in the assay with DU-145 prostate is 9.89% (active); in the assay with K-562 leukemia it was 4.11% (active); with MALME-3M melanoma it was -32.6% (active); in the assay on MDA-MB-231 breast it was 11%; in the assay on RXF 393 renal, -86.8% (active); in the assay on SF-268 CNS, 3.46% (active). Further, the growth with SF-295 CNS was 73.5%; with SF-539 CNS, 9.24% (active); with UACC-257 melanoma, 2.35% (active); in the assay with M14 melanoma it was 12.1%; with HCT-15 colon, -6.66% (active); with HT29 colon, -34.3% (active). The growth in the assay on SNB-75 CNS is 50%; in the assay on SNB-19 CNS, 76.6%; in the assay on U251 CNS, 14.8%; with PC-3 prostate, 39.6%; in the assay on SK-MEL-5 melanoma, 27.4%; with UACC-62 melanoma it was 5.7% (active). Besides, in the assay on SK-MEL-28 melanoma, the growth was 17.9%.

In the case of `Cc1ccc(C=C2C(=O)NC(=O)NC2=O)cc1`, the growth in the assay on DU-145 prostate is 108%; in the assay on K-562 leukemia, 86.1%; in the assay with MALME-3M melanoma it was 101%; with MDA-MB-231 breast, 118%; in the assay with RXF 393 renal, 113%; in the assay with SF-268 CNS, 100%. Further, the growth with SF-295 CNS was 104%; with SF-539 CNS, 111%; in the assay on UACC-257 melanoma, 94%; in the assay with M14 melanoma it was 101%; in the assay on HCT-15 colon it was 104%; in the assay on HT29 colon it was 103%. The growth in the assay on SNB-75 CNS is 92.5%; in the assay on SNB-19 CNS it was 106%; in the assay on U251 CNS it was 99%; in the assay with PC-3 prostate, 95.9%; in the assay on SK-MEL-5 melanoma, 100%; with UACC-62 melanoma it was 102%. Moreover, the growth with SK-MEL-28 melanoma was 107%.

For the molecule `O=c1c2ccccc2c(=O)c2c1sc1c(=O)c3ccc(O)cc3c(=O)c12`, the growth in the assay on DU-145 prostate was -98.5% (active); in the assay with K-562 leukemia it was -11.6% (active); in the assay on MALME-3M melanoma, -96.5% (active); in the assay on MDA-MB-231 breast it was -13.5% (active); with RXF 393 renal, -84% (active); with SF-268 CNS, -32.1% (active). Also, the growth is -94.3% (active) in the assay on SF-295 CNS; -97.1% (active) with SF-539 CNS; -95.2% (active) in the assay on UACC-257 melanoma; -87.5% (active) in the assay with M14 melanoma; -65.4% (active) in the assay on HCT-15 colon; -47.4% (active) in the assay on HT29 colon. The growth in the assay on SNB-75 CNS was -96.4% (active); with SNB-19 CNS, -92% (active); in the assay with PC-3 prostate, -12.7% (active); in the assay with SK-MEL-5 melanoma it was -96.2% (active); in the assay with UACC-62 melanoma, -73.2% (active); in the assay on LOX IMVI melanoma, -61% (active). In addition, the growth in the assay with SK-MEL-28 melanoma is -65% (active).

`COC(=O)c1c2c(c(C)[n+]([O-])c1C)C(=O)C(NCc1cccc(Cl)c1)=CC2=O`: the growth in the assay on DU-145 prostate was 38.3%; in the assay on K-562 leukemia, 6.86% (active); with MALME-3M melanoma, -96.2% (active); in the assay on MDA-MB-231 breast it was 3.99% (active); in the assay on RXF 393 renal, 34.3%; in the assay on SF-268 CNS, 16.2%. Further, the growth with SF-295 CNS is 42.5%; with SF-539 CNS, 4.07% (active); with UACC-257 melanoma, -37.5% (active); with M14 melanoma, 1.44% (active); with HCT-15 colon it was 7.55% (active); in the assay with HT29 colon, 5.87% (active). Also, the growth with SNB-75 CNS is 127%; in the assay with SNB-19 CNS it was 9.37% (active); in the assay with U251 CNS, -6% (active); with PC-3 prostate it was 4.17% (active); with SK-MEL-5 melanoma, -77.7% (active); with UACC-62 melanoma it was -42.6% (active). Further, the growth with SK-MEL-28 melanoma is 63%.

Regarding `O=C(NNC(=O)c1nc2cc(F)ccc2n2cccc12)c1cnccn1`, the growth in the assay on DU-145 prostate is 44.5%; in the assay on K-562 leukemia, 18.2%; with MALME-3M melanoma it was 37.7%; in the assay with MDA-MB-231 breast, 37.4%; in the assay with RXF 393 renal it was 66.4%; with SF-268 CNS, 34.8%. For the same molecule, the growth in the assay on SF-295 CNS is 21.6%; in the assay on SF-539 CNS, 29.6%; in the assay with UACC-257 melanoma, 53.6%; with M14 melanoma, 23.4%; in the assay with HCT-15 colon, 24.3%; in the assay on HT29 colon it was 31.2%. The growth in the assay with SNB-75 CNS was 77.1%; in the assay with SNB-19 CNS it was 33%; in the assay with U251 CNS, 20.3%; in the assay on PC-3 prostate, 43.7%; in the assay on SK-MEL-5 melanoma, 42.7%; with UACC-62 melanoma, 19.6%. Also, the growth in the assay on SK-MEL-28 melanoma was 36.4%.

In the case of `Cc1ccc(-c2csc(N(C(=O)N3CCN(c4cc5c(cc4F)c(=O)c(C(=O)O)cn5C4CC4)CC3)c3ccccc3)n2)cc1`, the growth was 21.4% in the assay on DU-145 prostate; 13.5% with K-562 leukemia; 3.95% (active) with MALME-3M melanoma; 24.2% in the assay on MDA-MB-231 breast; 4.05% (active) in the assay on RXF 393 renal; 20.4% in the assay on SF-268 CNS. In addition, the growth in the assay on SF-295 CNS is 2.22% (active); with SF-539 CNS, -0.211% (active); in the assay on UACC-257 melanoma it was 9.78% (active); in the assay on M14 melanoma, 21.1%; in the assay with HCT-15 colon it was 7.57% (active); in the assay on HT29 colon it was 3.8% (active). Moreover, the growth with SNB-75 CNS is 18.6%; with SNB-19 CNS, 15.7%; with U251 CNS, 12.6%; with PC-3 prostate it was 11.8%; with SK-MEL-5 melanoma, -57.2% (active); in the assay with UACC-62 melanoma it was 1.23% (active). In addition, the growth in the assay on SK-MEL-28 melanoma is 32.3%.

`c1ccc2c(c1)CCCc1nnc3nc4ccccc4n3c1-2`: the growth was 39.9% with DU-145 prostate; 31.4% in the assay with K-562 leukemia; 53.5% in the assay with MALME-3M melanoma; 38.5% in the assay on MDA-MB-231 breast; 46.7% in the assay on RXF 393 renal; 44.5% in the assay on SF-268 CNS. In addition, the growth in the assay on SF-295 CNS is 30.7%; in the assay on SF-539 CNS it was 69.5%; with UACC-257 melanoma, 37.6%; in the assay on M14 melanoma, 28.3%; with HCT-15 colon, 40.2%; with HT29 colon, 31.4%. Further, the growth in the assay on SNB-75 CNS was 45.4%; in the assay on SNB-19 CNS it was 56.5%; in the assay with U251 CNS, 38.5%; in the assay with PC-3 prostate, 37.1%; in the assay on SK-MEL-5 melanoma, 56.5%; with UACC-62 melanoma, 57.7%. For the same molecule, the growth in the assay with SK-MEL-28 melanoma is 83.7%.

Take `Cn1c2c(c3ccc(Cl)c(Cl)c31)C(C#N)C(C)(C)NC2=O` (configuration not stated): the growth with DU-145 prostate was 106%; with K-562 leukemia, 74.5%; in the assay on MALME-3M melanoma, 90.4%; with MDA-MB-231 breast it was 81.1%; in the assay with RXF 393 renal it was 76.4%; in the assay on SF-268 CNS it was 99.6%. Further, the growth was 76.1% in the assay with SF-295 CNS; 86.2% in the assay on SF-539 CNS; 77.4% in the assay with UACC-257 melanoma; 90.3% in the assay on M14 melanoma; 96.1% in the assay on HCT-15 colon; 88.5% in the assay on HT29 colon. In addition, the growth with SNB-75 CNS was 76.6%; in the assay on SNB-19 CNS, 91.8%; in the assay on PC-3 prostate, 95.1%; in the assay on SK-MEL-5 melanoma, 5.3% (active); with UACC-62 melanoma, 66.6%; with LOX IMVI melanoma, 84.4%. For the same molecule, the growth in the assay with SK-MEL-28 melanoma is 105%.

The values above are taken from PubChem BioAssay (NCI).
